Source: PubChem BioAssay (National Center for Advancing Translational Sciences (NCATS))
Sampled rows, rich in hits. Any-hit rate of the full collection: about 2.3%.
Tau fluor counter – counter-screen for tau fibril formation inhibitors; AID 1463; Potency, µM (highest dose often 57.7 µM), inactives show at the top dose activity change, negative = decrease; actives 0.93% (n = 280,000); tau K18 P301L Alexa594 fluorescence, heparin fibrillization; note: potency is the fitted concentration of half-maximal effect; nearly all actives have a fitted effect of over 55% in size
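Human tau K18 P301L (15 uM unlabeled, 0.24 uM Alexa 594-labeled) in 100 mM sodium acetate pH 7 with 20 uM heparin, 6 hr at 37 C. ThT 30 uM added, 1 hr ambient; Alexa 594 FP and total fluorescence read at 555/632 nm.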
Coupling enz – inhibits coupling enzyme system, counter-screen for aldolase hits; coupling enzyme system counterscreen, AmpLite Red fluorescence; activity change, negative = inhibition, % at 58.2 µM, hits read low; actives 0.67% (n = 290,000); AID 2472; in the data active = activity change below about -30%
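Coupling enzymes only (glyceraldehyde-3-phosphate) + compound, at 57.5 uM final, 10 min RT; add substrate/coupling/AmpLite Red mix, 20 min RT; fluorescence ex 525/em 598 nm. Actives flag coupling-system interference.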
Tau fibril FP – inhibitors of human tau fibril formation | AID 1468 | P10636 | Potency, µM (doses to about 57.7 µM), inactives show at the top dose activity, negative = inhibition, hits mostly inhibitors | K18 P301L tau heparin fibrillization, Alexa594 FP, 6 h | actives 0.39% (n = 280,000); note: potency is the fitted concentration of half-maximal effect; nearly all actives have a fitted effect of over 55% in size
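Heparin (20 uM) drove fibril formation of recombinant tau K18 P301L, 15 uM unlabeled with 0.24 uM Alexa 594 label, for 6 hr at 37 C in 100 mM sodium acetate pH 7. Fluorescence polarization (555/632 nm) read 1 hr after 30 uM ThT.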
USP1 inh – USP1/UAF1 (human) deubiquitinase inhibition; recombinant USP1/UAF1, Ub-Rhodamine cleavage fluorescence; actives 0.23% (n = 390,000); Potency, µM (doses to about 57.1 µM), inactives show at the highest dose activity change, negative = inhibition, hits mostly inhibitors; note: potency is the fitted concentration of half-maximal effect; nearly all actives have a fitted effect of over 60% in size
Target sequence (O94782 whole entry, looked up): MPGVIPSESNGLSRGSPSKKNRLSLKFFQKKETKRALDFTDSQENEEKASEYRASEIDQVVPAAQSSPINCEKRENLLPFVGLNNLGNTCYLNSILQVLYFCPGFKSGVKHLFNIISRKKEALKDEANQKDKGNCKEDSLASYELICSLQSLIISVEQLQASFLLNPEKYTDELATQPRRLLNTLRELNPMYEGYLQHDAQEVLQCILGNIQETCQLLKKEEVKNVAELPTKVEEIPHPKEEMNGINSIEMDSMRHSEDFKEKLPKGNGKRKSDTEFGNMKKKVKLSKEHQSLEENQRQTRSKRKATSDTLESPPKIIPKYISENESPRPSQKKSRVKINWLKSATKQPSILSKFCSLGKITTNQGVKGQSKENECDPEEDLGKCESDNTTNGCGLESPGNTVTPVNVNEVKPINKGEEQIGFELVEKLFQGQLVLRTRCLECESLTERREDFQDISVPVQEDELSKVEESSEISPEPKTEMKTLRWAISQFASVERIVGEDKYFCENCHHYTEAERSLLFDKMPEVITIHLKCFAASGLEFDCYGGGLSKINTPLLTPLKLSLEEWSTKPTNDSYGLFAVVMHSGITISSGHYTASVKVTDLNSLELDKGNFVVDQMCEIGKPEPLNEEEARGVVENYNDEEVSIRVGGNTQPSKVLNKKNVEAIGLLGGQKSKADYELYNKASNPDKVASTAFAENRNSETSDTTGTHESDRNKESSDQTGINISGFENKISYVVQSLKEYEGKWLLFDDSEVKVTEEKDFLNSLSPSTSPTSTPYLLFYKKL
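High-throughput fluorogenic screen: 1nM USP1/UAF1 complex, Ub-Rho substrate 150nM final, 50mM HEPES pH 7.8 with 0.5mM EDTA, 0.1 mg/ml BSA, 1mM TCEP and 0.01% Tween-20.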
Tau ThT inhib – inhibitors of human tau fibril formation, thioflavin T binding | P10636 | recombinant tau K18 P301L (four-repeat tau fragment), heparin-induced fibrillization, ThT fluorescence | Potency, µM (doses to about 57.4 µM), for inactives: top-dose activity, negative = inhibition, most hits filed as inhibitors | actives 2.1% (n = 270,000) | AID 1460; note: potency is the fitted concentration of half-maximal effect; nearly all actives have a fitted effect of over 55% in size
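Tau K18 P301L fragment (15 uM unlabeled plus 0.24 uM Alexa 594-labeled) in 100 mM sodium acetate pH 7 with compound, fibrillization induced by 20 uM heparin for 6 hr at 37 C. Thioflavin T (30 uM) added, fluorescence read after 1 hr (ex 450, em 510 nm).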
Numbers without * were called inactive; [ ] = another dose, or the depositor's remark. Unless noted, calls come from the whole dose curve; as a rule, active = well fitted curve in the direction sought with a large enough effect; inconclusive = small, poorly fitted or top-dose-only effect, or another doubt; inactive = no such curve, though single readings can be large; an effect the other way counts as inactive or inconclusive. % is set by controls: 0 for no effect and ±100 for the full control effect.

What do the screens show for `CCCn1c(C)cc(C)c(C#N)c1=O`?
Tau fluor counter: 2.5%; Coupling enz: -0.4; Tau fibril FP: -2.1%; USP1 inh: -22.3%; Tau ThT inhib: 4.9%

Results for N#Cc1ncc(-c2ccc3c(c2)OCCOCCOCCOCCO3)nc1C#N ?
Tau fluor counter: -20.6%; Coupling enz: -0.4; Tau fibril FP: inconclusive; USP1 inh: -21.8%; Tau ThT inhib: 20µM*

What do the screens show for `Cc1cc(C)c2c(=O)cc(C(=O)Nc3sc4c(c3C(=O)NCC3CCCO3)CCCC4)oc2c1` (stereo not drawn)?
Tau fluor counter: -25.5%; Tau fibril FP: -7.3%; USP1 inh: inconclusive; Tau ThT inhib: inconclusive

How did CCOc1ccc(C(=O)Nc2cccc(OCc3cc(=O)n4cc(C)sc4n3)c2)cc1 do in these assays?
Tau fluor counter: 1.1%; Tau fibril FP: inconclusive; USP1 inh: -26.8%; Tau ThT inhib: 1.2%

Results for CC(C)c1ccc2oc(-c3cc(NC(=O)c4cccnc4)ccc3Cl)nc2c1 ?
Tau fluor counter: inconclusive; Tau fibril FP: 7.94µM*; USP1 inh: inconclusive; Tau ThT inhib: 2.1%

How did CCOc1ccc(NS(=O)(=O)c2ccc(NC(=O)N3CCCC3)cc2)cc1 do in these assays?
Tau fluor counter: -4.9%; Tau fibril FP: -8.4%; USP1 inh: -20.7%; Tau ThT inhib: 2.0%

How did C=CCN1C(=O)/C(=C\C=C2\N(C)c3ccccc3C2(C)C)SC1=S do in these assays?
Tau fluor counter: 16.8%; Coupling enz: 4.7; Tau fibril FP: -7.5%; USP1 inh: inconclusive; Tau ThT inhib: inconclusive

How did O=C(O)c1cccc(Cn2c(Cl)c(/C=N/Nc3ccccc3)sc2=O)c1 do in these assays?
Tau fluor counter: inconclusive; Coupling enz: 15.7; Tau fibril FP: inconclusive; USP1 inh: -15.3%; Tau ThT inhib: 17.8µM*

Results for Cc1nnc(NC(=O)C(=O)c2cc(C)n(-c3ccc(C)c(C)c3)c2C)s1 ?
Tau fluor counter: -6.7%; Tau fibril FP: 2.4%; USP1 inh: -13.3%; Tau ThT inhib: -5.1%

What do the screens show for `COc1ccccc1CNC(=O)c1ccc2c(c1)N(Cc1cc(C)ccc1C)C(=O)c1ccccc1S2`?
Tau fluor counter: -4.3%; Tau fibril FP: -11.4%; USP1 inh: -16.2%; Tau ThT inhib: 3.9%

What do the screens show for `Cc1ccccc1NC(=O)CSC(N)=O`?
Tau fluor counter: -16.6%; Coupling enz: 3.2; Tau fibril FP: inconclusive; USP1 inh: -3.1%; Tau ThT inhib: 25.1µM*

How did COC(=O)c1ccc(NC(=O)CSc2ncc3c(n2)-c2cc(Cl)ccc2N(Cc2ccccc2)S3(=O)=O)cc1 do in these assays?
Tau fluor counter: inconclusive; Tau fibril FP: 15.8µM*; USP1 inh: -10.1%; Tau ThT inhib: 8.2%

What do the screens show for `N#C/C(C(=O)c1ccccc1)=C1/SC=C(N)N1c1ccccc1`?
Tau fluor counter: -29.3%; Coupling enz: -10.7; Tau fibril FP: inconclusive; Tau ThT inhib: 28.2µM*

What do the screens show for `CCCN(C(=O)Cn1nc(Cc2cccnc2)c2ccccc2c1=O)c1ccc(C(C)C)cc1`?
Tau fluor counter: -7.5%; Tau fibril FP: 4.4%; USP1 inh: 4.5%; Tau ThT inhib: -9.8%

What do the screens show for `CC(C)(C)C1CCc2c(sc(NC(=O)c3ccccc3F)c2C(=O)NCc2ccco2)C1` (stereo not drawn)?
Tau fluor counter: -15.8%; Tau fibril FP: inconclusive; USP1 inh: -14.4%; Tau ThT inhib: -2.7%

What do the screens show for `Oc1ccc(C=Nc2cccc3ccccc23)c(O)c1`?
Coupling enz: -34.8*; USP1 inh: inconclusive

Results for CCOc1ccccc1C(=O)Nc1ccc(-n2nncc2-c2ccccc2)cc1 ?
Tau fluor counter: -9.5%; Tau fibril FP: inconclusive; USP1 inh: -10.8%; Tau ThT inhib: -11.0%

What do the screens show for `Cc1[nH]c2ccccc2c1/C=N/Nc1ccccc1[N+](=O)[O-]`?
Tau fluor counter: 2µM*[quencher]; Coupling enz: -8.4; Tau fibril FP: inconclusive; USP1 inh: -6.0%; Tau ThT inhib: 1.78µM*
